Each structure is given as a SMILES string. The source made the active and inactive calls. Entries that show only a call come without a potency. Calls follow the shape of the dose curve; as a rule, active = well fitted activation curve with a large enough effect; inconclusive = small, poorly fitted or top-dose-only effect; inactive = no such curve, though single readings can be large or run the other way.
Potency is read from the fitted curve at half-maximal effect.

Cytochrome P450 3A4 (Homo sapiens), sequence (P08684 whole entry, looked up): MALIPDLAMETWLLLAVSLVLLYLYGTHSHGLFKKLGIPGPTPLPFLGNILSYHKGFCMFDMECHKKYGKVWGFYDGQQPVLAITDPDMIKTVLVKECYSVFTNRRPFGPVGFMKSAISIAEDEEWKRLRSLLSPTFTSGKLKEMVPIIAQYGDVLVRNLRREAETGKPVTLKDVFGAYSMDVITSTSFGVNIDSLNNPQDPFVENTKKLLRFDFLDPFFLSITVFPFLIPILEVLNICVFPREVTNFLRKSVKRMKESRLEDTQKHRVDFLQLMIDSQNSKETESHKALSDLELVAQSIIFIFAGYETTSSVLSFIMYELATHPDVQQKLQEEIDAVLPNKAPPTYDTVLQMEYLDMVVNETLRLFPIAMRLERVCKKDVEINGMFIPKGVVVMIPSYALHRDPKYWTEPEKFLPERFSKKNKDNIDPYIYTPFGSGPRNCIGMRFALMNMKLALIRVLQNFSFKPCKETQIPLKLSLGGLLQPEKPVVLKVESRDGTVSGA

The assay concerns the target Cytochrome P450 3A4 (Homo sapiens) (UniProt P08684). The assay can be described thus: qHTS Assay for Activators of Cytochrome P450 3A4 (AID 885). Also: nearly all actives have a fitted effect of over 65% in size. As to conditions: recombinant CYP3A4, Luciferin-PPXE luminescence, 60 min; series mostly up to 57.1 µM. The method, then:
NIH Molecular Libraries Screening Centers Network [MLSCN]
NIH Chemical Genomics Center [NCGC]
The P450 gene superfamily is involved in the metabolism and clearance of xenobiotics. This assay used human CYP3A4 to measure the dealkylation of luciferin-6' phenylpiperazinylyl (Luciferin-PPXE; […]) to luciferin. The luciferin is then measured by luminescence after the addition of a luciferase detection reagent. Luciferin-PPXE concentration in the assay was equal to its KM for CYP3A4. Inhibitors and some substrates limit the production of luciferin, and decrease measured luminescence; activators increase the production of luciferin and luminescence.
NCGC Assay Protocol Summary:
Two uL of enzyme and substrate mix (final concentrations: 20nM CYP3A4, 25uM Luciferin-PPXE, 200mM KPO4) were dispensed into a white, solid bottom 1536-well microtiter plate. 23nL of compound was transferred by a pin tool. The plate was incubated at RT for 10 min. Two uL of an NADPH regeneration solution (Promega supplied reagent) was dispensed and the reaction was allowed to continue for 60 min at RT. Then the reaction was stopped by reconstituted luciferin detection buffer. After another 20 min of incubation the plate was read on the ViewLux (Perkin Elmer) at 60 sec exposure and 2x2 binning. This protocol was carried out with Promega-Glo reagents and further information can be found at http://www.promega.com/tbs/tb325/tb325.pdf. Data were normalized to the to AC100 inhibition (57 uM ketoconazole).
Keywords: P450, CYP2D6, Luciferase, MLSMR, MLSCN, NIH Roadmap, qHTS, NCGC
Consider `CC(C)C(=O)Nc1ccc([N+](=O)[O-])c(C(F)(F)F)c1`, for which the Potency result is “inactive”.

For `CS(=O)(=O)Nc1ccc([N+](=O)[O-])cc1Oc1ccccc1`, the Potency result was “inactive”.

As to `CC(COc1ccccc1)N(CCCl)Cc1ccccc1` (configuration not stated), the Potency result was “inactive”.

Regarding `CN(C)CCCN1c2ccccc2CCc2ccc(Cl)cc21`, the Potency entry was “inactive”.

Regarding `CN1C(C(=O)Nc2ccccn2)=C(O)c2ccccc2S1(=O)=O`, the Potency entry is “inactive”.

For `CN1CCN2c3ccccc3Cc3ccccc3C2C1` (configuration not stated), the Potency result was “inactive”.

As to `Clc1ccccc1C(c1ccccc1)(c1ccccc1)n1ccnc1`, the Potency result was “inactive”.

Turning to `Cc1cc(C(C)(C)C)c(O)c(C)c1CC1=NCCN1`, the Potency entry is “inactive”.

On to `O=c1c(-c2ccc(O)cc2)coc2cc(O)cc(O)c12`, for which the Potency result is “inactive”.

`N[C@@H](Cc1c[nH]c2ccc(O)cc12)C(=O)O`: the Potency entry was “inactive”.

As to `Cc1ccccc1N1C(=O)c2cc(S(N)(=O)=O)c(Cl)cc2NC1C` (configuration not stated), the Potency entry was “inactive”.

On to `O=C(Nc1ccc([N+](=O)[O-])cc1Cl)c1cc(Cl)ccc1O`, for which the Potency result is “inactive”.

As to `O=c1c(O)c(-c2ccc(O)c(O)c2)oc2cc(O)cc(O)c12`, the Potency result is “inactive”.

Take `O=C(C1CCCCC1)N1CC(=O)N2CCc3ccccc3C2C1` (configuration not stated): the Potency entry is “inactive”.

Turning to `Fc1ccc([C@@H]2CCNC[C@H]2COc2ccc3c(c2)OCO3)cc1`, the Potency entry was “inactive”.

`Clc1ccc2c(c1)C(N1CCNCC1)=Nc1ccccc1O2`: the Potency result was “inactive”.

For `COc1cc2nc(N3CCN(C(=O)c4ccco4)CC3)nc(N)c2cc1OC`, the Potency was 12.6 µM (active).

For the compound `Cn1ccc2cc3c(cc21)CCN3C(=O)Nc1cccnc1`, the Potency result was “inactive”.

For the compound `COc1ccc(C2CNC(=O)C2)cc1OC1CCCC1` (configuration not stated), the Potency result is “inactive”.

As to `Cc1cc(C(C)(C)C)cc(C)c1CC1=NCCN1`, the Potency result is “inactive”.

On to `C[C@](N)(Cc1ccc(O)c(O)c1)C(=O)O`, for which the Potency result is “inactive”.

Consider `Nc1c2c(nc3ccccc13)CCCC2`, for which the Potency result is “inactive”.

These data come from PubChem BioAssay (NCATS).
